# Screening results from PubChem.
# Rows were chosen to be rich in hits. Some 2.4% of all compounds tested hit in one or more screens of this group.
# m5-HT2A agonist: activates the mouse 5-HT2A serotonin receptor; P35363; CHO-K1 mHTR2A beta-arrestin complementation, luminescence; percent of 30 µM serotonin response; activation, % at 7.6 µM; 360,000 compounds, 0.66% hits; AID 624169;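 active = activation above a run cutoff, the mean activation of all tested compounds plus 3 SD, cut at about 14% in these data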;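 also: 0% = plate median of compound wells and 100% = 30 µM serotonin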
# Target sequence (P35363 whole entry, looked up): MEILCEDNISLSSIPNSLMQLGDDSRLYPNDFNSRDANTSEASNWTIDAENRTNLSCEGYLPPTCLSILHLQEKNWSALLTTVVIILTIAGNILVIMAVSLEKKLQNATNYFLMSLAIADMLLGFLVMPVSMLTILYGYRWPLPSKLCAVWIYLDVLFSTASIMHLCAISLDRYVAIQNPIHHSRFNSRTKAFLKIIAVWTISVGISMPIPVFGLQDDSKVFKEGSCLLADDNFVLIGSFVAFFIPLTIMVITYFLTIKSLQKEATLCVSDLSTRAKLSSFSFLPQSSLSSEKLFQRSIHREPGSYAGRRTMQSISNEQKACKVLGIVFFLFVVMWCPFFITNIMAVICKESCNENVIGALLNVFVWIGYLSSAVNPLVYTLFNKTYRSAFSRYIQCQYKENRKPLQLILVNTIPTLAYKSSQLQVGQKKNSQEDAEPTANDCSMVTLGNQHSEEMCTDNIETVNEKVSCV
# TLR4-MyD88 BLA: blocks binding of human TLR4 to MyD88. inhibition, % at 8.4 µM. HeLa CL3-4 TLR4/MyD88 BLA complementation, FRET ratio. O00206+Q99836. 200,000 compounds, 0.18% hits; in the data active = inhibition above about 25%;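 also: 0% = vehicle and 100% = reference inhibitor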
# ABHD5-PLIN5 inh: inhibitors of human ABHD5-perilipin-5 interaction; 360,000 compounds, 0.78% hits; AID 602281; Split G. princeps luciferase complementation, luminescence, 4 h; inhibition, % at 4 µM;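 active = inhibition above the mean inhibition across every tested compound plus 3 SD, cut at about 22% in these data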;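 also: 0% = DMSO only wells and the 100% control is not disclosed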
# TLR9-MyD88 inh: blocks human TLR9 binding to MyD88. Q9NR96+Q99836. CHO BLA complementation TLR9-MyD88, CCF4 FRET ratio. inhibition, % at 4.98 µM. 340,000 compounds, 0.21% hits;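 active = inhibition above the mean over all tested compounds plus 3 SD, cut at about 21% in these data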;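 also: 0% = DMSO only wells and 100% = clavulanate BLA inhibitor control wells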
# CRFR2-BP antag: antagonists of CRF-binding protein/CRF-R2 receptor complex | HEK293 CRF-R2/CRF-BP, CRF-induced calcium fluorescence | inhibition, % at 11.8 µM | 350,000 compounds, 0.59% hits;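 active = inhibition of the ligand-induced calcium signal above about 50% at the single tested concentration, limit read from the data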
# NOD2-RIPK2 inh: inhibitors of human NOD2-RIPK2 interaction | CHO BLA complementation NOD2-RIPK2, CCF4 ratio | inhibition, % at 4.98 µM | 360,000 compounds, 0.38% hits | O43353; in the data active = inhibition above about 21%;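 also: 0% = vehicle only and 100% = reference blocker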
# Starred values were filed as active, the others as inactive; nt = no result shown.
SMILES,m5-HT2A agonist,TLR4-MyD88 BLA,ABHD5-PLIN5 inh,TLR9-MyD88 inh,CRFR2-BP antag,NOD2-RIPK2 inh
N#Cc1c(N)n(-c2cccc(C(=O)O)c2)c2nc3ccccc3nc12,3,nt,-4,0,57*,0
CCC(CC)C(=O)N(C)c1c(C)nc2c(OCC3CCCCC3)cccn12,3,nt,-5,nt,nt,2
CN(C)c1ncnc2c1ncn2[C@H]1CN(Cc2cccs2)C[C@@H](CO)O1,-5,nt,-5,nt,nt,-13
N#CC(C#N)=C(Nc1ccc(F)cc1)SCc1cccc(F)c1,5,5,7,1,94*,-5
Cc1cc(C)c(C)c(S(=O)(=O)Nc2ccccc2C(=O)O)c1C,3,-6,6,5,85*,-2
COc1ccc(/C=C/c2nc(-c3ccccc3)cc(=O)[nH]2)cc1,-3,nt,-5,-7,66*,-3
COCCc1ccc(OC2(C)CCN(Cc3ccc(OC)c4ccccc34)C2)cc1 (stereo not drawn),-7,nt,0,nt,nt,-1
COc1ccc(CNC[C@@H](CCCCN(C)Cc2ccc(OC)cc2)N2C[C@H](c3ccccc3)N(CCc3ccc(Cl)c(Cl)c3)C(=O)C2=O)cc1,-2,4,32*,9,-12,29*
CCCCNC(=O)C1(C)CCCCN1CC(=O)c1ccc(OC)cc1 (stereo not drawn),4,nt,-5,nt,nt,-30
S=c1[nH]nc(COc2ccccc2)n1/N=C/c1ccc(Cl)cc1,7,nt,-2,-8,18,-2
COCCn1nnnc1C(c1ccccc1)N1CCN(c2ccccc2)CC1 (stereo not drawn),-3,1,2,-8,52*,2
COc1ccc(Nc2nc(-c3cccs3)nc3ccccc23)c(OC)c1,3,-7,3,16,-30,-8
O=C(Nc1ccc2nc(-c3ccco3)c(-c3ccco3)nc2c1)NC1CC1,-3,-16,26*,5,-8,-8
Cn1cc(S(=O)(=O)Nc2ccc(Br)cc2F)c(=O)n(C)c1=O,6,12,2,-6,71*,-2
CC(=O)Oc1ccc2c(c1)O/C(=C\c1ccncc1)C2=O,6,nt,11,13,-67,31*
Cc1ccccc1OCC(=O)N/N=C/c1ccncc1,0,4,23*,-4,2,-6
COc1ccc(OC)c(NC(=O)Nc2nnc([C@H]3C[C@H](O)[C@@H](CO)O3)s2)c1,-1,nt,4,nt,nt,8
O=C(NC1CCCCC1)NS(=O)(=O)c1ccc2c(c1)CCC2,-5,nt,-5,3,63*,-4
COCCn1c(SCC(=O)N2CCc3ccccc3C2)nc2cc(Cl)ccc2c1=O,4,5,4,6,26,-1
COc1ccc(C(=O)c2[nH]c(N)c(C(=O)NCCc3c[nH]c4ccccc34)c2-c2c(F)cccc2Cl)cc1,4,nt,-9,nt,nt,1
COc1cccc(C(C)(O)c2nc(-c3cccc(C#N)c3)cs2)c1 (stereo not drawn),-3,nt,0,nt,nt,-5
CCOc1ccccc1-c1c2cc(O)c(=O)cc-2oc2cc(O)c(O)cc12,-3,1,27*,16,-219,13
Cc1ccc(Cl)cc1-c1cc(C(=O)NCc2ccc(C(F)(F)F)cc2)[nH]n1,-9,nt,-15,nt,nt,11
CCCCn1c(SCC(=O)Nc2sc3c(c2C(N)=O)CCC3)nnc1-c1ccccc1,4,-3,22*,2,-53,4
O=c1[nH]n2c(=O)c3c([nH]c2c1N=Nc1cccc(Cl)c1)CCCC3,0,11,1,-2,67*,3
SMILES,m5-HT2A agonist,TLR4-MyD88 BLA,ABHD5-PLIN5 inh,TLR9-MyD88 inh,CRFR2-BP antag,NOD2-RIPK2 inh
Cc1ccc(S(=O)(=O)C2CS(=O)(=O)CC2O)cc1 (stereo not drawn),2,-12,3,1,-6,-3
COc1ccc(Cl)cc1C(=O)NCCN(C)C,-5,-12,-3,4,-8,-3
Cc1ccccc1-c1cc2nc(-c3ccc([N+](=O)[O-])cc3)cc(=O)n2[nH]1,1,-6,-2,14,71*,-10
CCOC(=O)c1sc2nc(C)n(CC(=O)NCC3CCCO3)c(=O)c2c1C (stereo not drawn),1,2,6,-3,58*,-52
CCN1C(c2ccccc2)C(C)C(=O)C(C)C1c1ccccc1 (stereo not drawn),0,9,-6,6,57*,-3
Cc1ccc(S(=O)(=O)c2nc(S(C)(=O)=O)sc2N2CCOCC2)cc1,5,nt,1,-11,95*,3
